Shown are actives, neighbours in structure and some others; about 6.1% of the full set was active somewhere.
HepG2 viability – counter-screen for TGF-b inhibitors: cytotoxicity in HepG2 cells; 410,000 compounds, 0.76% hits; Potency, µM (titrated, usually from 46.1 µM), without a hit: top-dose activity change, negative = cytotoxicity, hits mostly cytotoxic; AID 588856; HepG2 CAGA-GFP viability, ATP luminescence, 18 h
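CellTiter-Glo luminescence gave cytotoxicity after 18 hours at 37 degrees C. The cells were HepG2 CAGA-GFP in 1% FBS DMEM, stimulated with 500 pg/mL TGF-beta after compound addition. %Activity was normalised to no-cell wells (complete cell-killing) and DMSO (no toxicity), and curves were fitted and classified.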
ATXN2 expr inh – ATXN2 expression inhibition | Potency, µM (top dose mostly 57 µM), without a hit: at the top dose activity change, negative = inhibition, most hits filed as inhibitors | AID 1745845 | HEK-293 ATXN2-luciferase reporter, luminescence, 24 h | 360,000 compounds, 0.72% hits; also: % is scaled to controls: 0 for no effect and ±100 for the full control effect; nearly all actives have a fitted effect of over 55% in size
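ATXN2-luciferase reporter cells (luciferase flanked by upstream and downstream ATXN2 gene portions) were treated 24 h at 37 °C with compounds at up to 57 uM. SteadyGlo luminescence gave expression; GF-AFC fluorescence gave viability.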
TGFb SMAD3 inh – TGF-b pathway inhibition; HepG2 CAGA-GFP TGF-b/SMAD3 reporter, GFP fluorescence, 18 h; TGF-beta stimulated, 500 pg/mL final; Potency, µM (series often up to 46.1 µM), for the others: top-dose activity, negative = inhibition, most hits filed as inhibitors; AID 588855; 410,000 compounds, 1.2% hits; also: % is scaled to controls: 0 for no effect and ±100 for the full control effect; nearly all actives have a fitted effect of over 65% in size
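Using HEPG2 CAGA-GFP reporter cells at 1000 cells/well, we pinned test compounds, stimulated with recombinant TGF-beta (500 pg/mL final) and measured total well GFP after 18 h.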
ATXN viability – cell viability loss in ATXN counter-screen | 400,000 compounds, 0.49% hits | Potency, µM (highest dose often 56.7 µM), usual class: cytotoxic | S2 cells (HEK-293 line with an ATXN2-luciferase reporter) viability, CellTiter-Fluor protease fluorescence, 24 h; also: nearly all actives have a fitted effect of over 40% in size
VP16 counter – counter-screen for ROR gamma inhibitors: Gal4-VP16 reporter | Drosophila S2 Gal4-VP16 UAS-luciferase, luminescence, 20 h | Potency, µM (doses to about 53.6 µM), for the others: at the highest dose activity, negative = inhibition, hits mostly inhibitors | 310,000 compounds, 3.5% hits;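 also: Gal4-VP16 expression switched on by copper sulfate through the metallothionein promoter; % is scaled to controls: 0 for no effect and ±100 for the full control effect; nearly all actives have a fitted effect of over 50% in size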
RORgamma inh – inhibitors of mouse ROR gamma transcriptional activity | Drosophila S2 Gal4-RORgamma UAS-luciferase reporter, 20 h | Potency, µM (highest dose often 53.6 µM), without a hit: at the top dose activity change, negative = inhibition, actives largely listed as inhibitors | 310,000 compounds, 5.4% hits | AID 2551; also: % is scaled to controls: 0 for no effect and ±100 for the full control effect; nearly all actives have a fitted effect of over 60% in size
Target sequence (P51450 whole entry, looked up, the tested form may be a part): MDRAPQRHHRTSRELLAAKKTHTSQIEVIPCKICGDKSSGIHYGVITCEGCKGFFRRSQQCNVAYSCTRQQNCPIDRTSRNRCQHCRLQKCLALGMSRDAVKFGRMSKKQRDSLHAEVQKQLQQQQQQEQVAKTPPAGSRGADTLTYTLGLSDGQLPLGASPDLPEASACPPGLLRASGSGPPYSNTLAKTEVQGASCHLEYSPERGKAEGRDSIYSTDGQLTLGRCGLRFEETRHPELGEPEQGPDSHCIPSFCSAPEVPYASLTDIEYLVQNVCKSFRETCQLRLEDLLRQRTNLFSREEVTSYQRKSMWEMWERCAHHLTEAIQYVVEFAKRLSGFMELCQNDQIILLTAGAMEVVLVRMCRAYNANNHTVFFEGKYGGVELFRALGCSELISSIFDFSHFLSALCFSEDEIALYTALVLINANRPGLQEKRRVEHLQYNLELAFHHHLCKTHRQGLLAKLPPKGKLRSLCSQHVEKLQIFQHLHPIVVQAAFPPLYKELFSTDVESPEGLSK
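Drosophila Schneider cells stably carrying a metallothionein-driven Gal4 DBD–ROR gamma fusion and a UAS-Photinus luciferase reporter were exposed to compound for 1 hr, then induced with copper sulfate (700 uM final) for 20 hr at ambient temperature before luminescence reading.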
Starred values were filed as active, the others as inactive; i = inactive; ? = inconclusive; . = no result shown; ! = repeats disagree; [ ] = dose if it differs, or a comment. Calls follow the shape of the dose curve; as a rule, active = well fitted curve in the direction sought with a large enough effect; inconclusive = small, poorly fitted or top-dose-only effect, or another doubt; inactive = no such curve, though single readings can be large; an effect the other way counts as inactive or inconclusive. Potency is read from the fitted curve at half-maximal effect.

SMILES	HepG2 viability	ATXN2 expr inh	TGFb SMAD3 inh	ATXN viability	VP16 counter	RORgamma inh
CN(C)C(=O)CCc1ccc2c3c([nH]c2c1)[C@]1(CCC2CCCC2)[C@@H](C(=O)N2CCOCC2)C[C@H](CC(=O)NCc2cccc(C(F)(F)F)c2)C(=O)N1CC3	-59.3%	?	11.2µM*	.	.	.
C=CCn1c(CCC(O)CCCCC)n[nH]c1=S (configuration not stated)	6.1%	3.3%	12.0%	i	-12.0%	?
Cc1ccc2nc(-c3ccccn3)[nH]c2c1	-78.9%	?	-11.9%	i	6.31µM*	3.98µM*
COc1cccc2sc(Nc3nc(-c4ccncc4)cs3)nc12	8.3%	1.6%	9.5%	i	-14.5%	12.6µM*
COC(=O)C1=C(C)N(Cc2ccc(OC)cc2)C(=O)C1	-6.0%	-0.6%	-15.6%	i	?	?
CC(C)c1nn(-c2c(Cl)cccc2Cl)c2nc(Cc3ccc(OCCO)cc3)[nH]c(=O)c12	.	0.0343µM*	.	.	.	.
CC(C)(C)NC(=O)Cn1cc(S(=O)(=O)Cc2ccccc2Cl)c2ccccc21	1.8%	.	0.0%	.	.	.
O=C(Nc1cc2ccc(O)cc2oc1=O)c1ccc(F)cc1	-32.3%	.	13.5%	.	.	.
O=C(c1ccco1)N1CCN(c2c(-c3ccccc3)c3cc(Cl)ccc3[nH]c2=O)CC1	17.8µM*	?	?	.	?	2µM*
O=C(NCCc1cccc(Cl)c1)c1ccc(OC2CCN(Cc3ccccn3)CC2)cc1	-30.6%	?	-15.4%	.	-19.0%	17.8µM*
O=c1c2c(nc3cc(-c4cccc(F)c4)[nH]n13)CCC2	-2.8%	-8.3%	-21.1%	i	-10.3%	5.6%
COc1oc(=O)c2cc(N)ccc2c1Cl	.	.	.	.	14.1µM*	7.94µM*
Cc1oc(-c2ccccc2NC(=O)c2ccccn2)nc1CNC(=O)c1ccc(Oc2ccccc2)o1	.	.	.	i	.	.
c1ccc(-c2nc(NCc3cccnc3)c3ccccc3n2)cc1	-32.8%	-16.8%	-6.1%	i	-10.1%	8.7%
Cc1cccc(-c2nc(CSc3nncn4c3cc3sccc34)c(C)o2)c1	-24.8%	.	-2.5%	.	.	.
N/C(=N\OC(=O)c1cccc2ccccc12)c1cccc([N+](=O)[O-])c1	1.1%	0.9%	-11.4%	i	?	-15.1%
COc1cc(CNS(=O)(=O)c2ccc3c(c2)CC(C)N3C(=O)C2CCC2)cc(OC)c1OC (configuration not stated)	-7.1%	-17.2%	-0.8%	i	6.31µM*	-41.8%
Cn1cccc1/C=N/NC(=O)Cn1cnc2ccccc21	3.6%	-5.4%	-3.5%	i	?	8.91µM*
CCOC(=O)c1ccc(N2C(=O)c3n[nH]c(-c4cccs4)c3C2c2ccc(CC)cc2)cc1 (configuration not stated)	-89.2%	.	0.891µM*	.	.	.
O=C(Cc1ccccc1)NNC(=O)c1ccccc1C(=O)O	-11.5%	3.8%	-3.1%	i	5.4%	3.16µM*
CN(C)CCNc1ccc(CO)c2sc3ccc(O)cc3c(=O)c12	-23.5%	2.67µM*	14.1µM*	18.9µM*	.	.
C/C(CC(=O)NCc1ccc(F)cc1)=N\NC(N)=S	-15.1%	-33.5%	-4.0%	i	-25.0%	12.6µM*
CCc1c(C)nc2nc(SCc3ccccc3Cl)[nH]n2c1=O	-9.5%	-30.6%	-7.8%	i	25.1µM*	?
Cc1ccc(NC(=O)c2ccc(OC(=O)COc3ccc(Cl)cc3C)cc2)cc1	-6.2%	58.7%	-6.4%	i	-4.7%	-4.9%
O=C(c1ccccc1F)N1N=C(C(F)(F)F)CC1(O)c1ccccc1 (configuration not stated)	-18.0%	.	-19.3%	?	.	.
SMILES	HepG2 viability	ATXN2 expr inh	TGFb SMAD3 inh	ATXN viability	VP16 counter	RORgamma inh
COc1ccc2[nH]c(=O)c3c(c2c1)OC(C)(C)C=C3	4.2%	19.7%	?	i	25.1µM*	-11.6%
COC(=O)Cc1ccc(NC(=S)NCCO)cc1	35.0%	0.7%	-2.1%	i	-14.9%	-14.0%
Cc1occc1C(=O)NNC(=O)c1ccccc1C(=O)O	-7.2%	64.0%	-2.0%	i	-6.2%	?
COc1cccc2sc(Nc3nnc(-c4ccccc4Cl)o3)nc12	-31.9%	?	?	?	2.51µM*	2µM*
N#C/C(=N\Nc1ccc(S(=O)(=O)N2CCOCC2)cc1)C(N)=S	-9.6%	15.5%	-21.6%	?	-1.6%	?
COc1ccc(-c2cc3nc(C)c(CCC(=O)NCc4ccccc4Cl)c(C)n3n2)c(OC)c1	-7.6%	6.6%	9.8%	i	.	.
O=C(N[C@@H](CO)C(=O)NCc1ccccc1)c1ccc(C(F)(F)F)cc1	-1.7%	6.6%	-2.3%	i	18.2%	7.2%
c1ccc(CNc2ncnc3sccc23)cc1	-38.1%	.	-23.0%	i	17.8µM*	-11.8%
CCc1nnc(NC(=O)CSc2nccn2-c2cccc(C)c2C)s1	-16.3%	-29.7%	-21.5%	i	17.8µM*	2.82µM*
c1ccc(-c2csc3ncnc(N4CCOCC4)c23)cc1	13.3%	-7.9%	-6.8%	i	2.0%	-0.3%
O=C(CC(=O)c1cc(Cl)ccc1O)c1ccccc1	11.2µM*	?	?	i	11.2µM*	?
